Screening data: PubChem BioAssay, National Center for Advancing Translational Sciences (NCATS)
Pf Dd2 inh = Plasmodium falciparum Dd2 growth inhibition; P. falciparum Dd2 growth, SYBR Green, 72 h; Potency, µM (doses to about 28.9 µM), without a hit: top-dose activity, negative = inhibition, most hits filed as inhibitors; 4.3% of 120,000 active; active means well fitted inhibition curve with a large enough effect;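 further: plate controls were DMSO vehicle for no effect and reference drug for full effect; nearly all actives have a fitted effect of over 65% in size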
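Infected erythrocytes (Dd2, 0.3% parasitemia, 2.5% hematocrit final) are added to compound in RPMI-1640/Albumax II medium, grown 72 h at 37C in low oxygen, then lysed with saponin/Triton-X containing SYBR Green and read by fluorescence.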
Numbers without * were called inactive; i = inactive; [ ] = remark or other dose. The sample as a whole holds a higher share of hits than the screen did. Potency means the concentration at half of the fitted maximal effect.

SMILES	Pf Dd2 inh
O=S(=O)(NC[C@H]1O[C@H](Cc2cc(CN3CCOCC3)on2)CC[C@@H]1O)c1ccccc1	13%
COc1cc2c(cc1OC)C(CNC(=O)Cc1ccccc1)N(C(=O)NC(C)C)CC2 (stereo not given)	i
CC(C)c1ccc(S(=O)(=O)N2CCC(CC(=O)NCc3ccccc3)C2)cc1 (stereo not given)	i
CN(Cc1ccc(F)cc1)C1CCc2ccccc21 (stereo not given)	-3%[44.1 µM]
Cc1ccccc1CCC1CCCN(S(C)(=O)=O)C1 (stereo not given)	-19%
CCOC(=O)c1c(C)oc2nc(C)nc(NC(C)c3ccccc3)c12 (stereo not given)	10µM*
COCC(=O)N1CCN(C)CC1C(=O)N1CCc2nc[nH]c2C1 (stereo not given)	-1%
COc1ccc(C2C=C(c3ccc(Cl)cc3)Nc3nc(-c4ccc(Cl)cc4)nn32)cc1 (stereo not given)	0.1µM*
COc1ccc(CCN2C(=O)N(c3ccc(F)cc3)C(=O)C2CC(=O)Nc2ccccc2)cc1OC (stereo not given)	i
C#CCN(C)CC[C@@H]1CC[C@H](O)[C@@H](C(=O)N(C)Cc2ccccc2)O1	-12%[44.1 µM]
CC(C)c1ccc(-c2noc(SCC(=O)N3CCN(c4ccc(F)cc4)CC3)n2)cc1	0.45µM*
CN(C)C[C@H]1O[C@@H](CO)[C@@H](O)[C@H]1N1CCN(c2cccc(C(F)(F)F)c2)CC1	i
Cc1ccccc1NC(=O)CCn1ccn2nc3c(c2c1=O)CCCC3	-6%
CN1C(=O)CCC2(CNC(=O)c3cccs3)CCC=C12 (stereo not given)	12%
CCn1ccc(C(=O)N2CC(N(C3CCOCC3)S(C)(=O)=O)C2)n1	15%
Cc1ccccc1C(=O)N1CCC(C(=O)Nc2ccc(F)cc2F)CC1	38%
COc1cccc(Nc2cc3c(cn2)CN(C(C)=O)CCN3)c1	i
CCCn1cc(S(=O)(=O)c2ccc(C)c(C)c2)c(=O)c2cc(F)c(N3CCCCC3)cc21	1%
COCC(=O)NC[C@@H]1C=C(C)[C@H](CC(=O)N2CCCC2)C[C@H]1C(C)C	-22%[44.1 µM]
COc1ccc(-c2nnc3ccc(N(C)Cc4ccccc4)nn23)nc1	7.9µM*
Fc1cc(F)cc(Cc2nc3nccc(-c4ccncc4)n3n2)c1	-21%
Clc1ccc(-c2cnc3n2C[C@H](CNCc2cccnc2)OC3)cc1	-11%[44.1 µM]
O=C(Nc1ccc(=O)n2c1[C@@H]1C[C@@H](CN(S(=O)(=O)c3ccccc3)C1)C2)c1cccnc1	17%
CC[C@H]1CN(C(=O)Nc2cccc(OC)c2)CC[C@H]1CC(=O)N(C)CCC#N	i
COc1ccc(F)c(-c2nc(COc3ccc(-n4cnnc4)cc3)c(C)o2)c1	-18%
SMILES	Pf Dd2 inh
CNC(=O)[C@@H]1CN(Cc2ccccc2OC(F)(F)F)C[C@H]1CO	6%
CCc1ccc(CNC(=O)CN2C(=O)NC3(CCCCC3)C2=O)cc1	-17%
CCN(CC)Cc1ccc2c(c1)CNCCO2	-24%
O=C(CC1CCCCN(Cc2ccccc2)C1=O)NC1CCCCCC1 (stereo not given)	i
CC[C@H]1CN(C(=O)C(C)(C)C)CC[C@H]1CC(=O)Nc1ccccc1	-8%[44.1 µM]
Cn1c(CNC(=O)C2CCN(C(=O)N3CC4CC(C3)[C@H]3CCCC(=O)N3C4)CC2)nc2ccccc21 (stereo not given in full)	i
N#Cc1cccc(C(=O)Nc2ccc([C@H]3OCC(=O)N(C4CCOCC4)[C@@H]3CO)cc2)c1	-24%
Cc1ccc(NC(=O)Cn2cnc3c(oc4ccccc43)c2=O)cc1	-18%[0.594 µM]
COc1cc(OCc2ccccc2)ccc1CN1C[C@@H]2CCN[C@@H]2C1	10µM*
CC1=Nc2cc(C(=O)NC3CCCC3)ccc2Sc2ccc(Cl)cc21	11µM*
COc1cccc(Nc2sc(C(=O)c3ccc(Cl)cc3)c(N)c2C(=O)NCCc2ccc(OC)c(OC)c2)c1	-20%
COc1ccc(CNC(=O)[C@@H]2Cc3nc[nH]c3CN2Cc2ccc(C(=O)O)cc2)cc1	1%[44.1 µM]
Cc1ccc(CSC2=Nc3ccccc3C3=NC(CC(=O)NCc4cccs4)C(=O)N23)cc1 (stereo not given)	3.2µM*
CN(C)c1ccc(-c2nnc([C@H]3CCN(Cc4ccco4)C3)o2)cc1	7.9µM*
CC(C)(C)c1ccccc1NC(=O)CSc1nc(-c2cccs2)cc(C(F)(F)F)n1	i
Cc1ccc(Nc2sc(C(=O)c3ccccc3)c(N)c2C(=O)NC(C)C)cc1	-3%
CCOc1ccc(C2c3c(-c4ccc(C)cc4)n[nH]c3C(=O)N2c2ccc(Cl)cc2)cc1 (stereo not given)	10µM*
COC(=O)[C@@H]1Cc2c([nH]c3ccccc23)[C@H]2C[C@H](NCCN3CCOCC3)C[C@@H](c3ccc(F)cc3)N21	11µM*
O=C(Cc1ccc(F)cc1)N1CCC2(CC1)NC(=O)N(c1ccc(F)cc1)N2	-16%
COc1ccc2[nH]cc(CCNC(=O)Nc3ccc(F)cc3)c2c1	19%
Cc1ccc(-c2nnc3ccc(NC(C)C)nn23)nc1	i
CCCCCCNc1ncnc2c1sc1nc(N3CCOCC3)c3c(c12)CCCC3	8.9µM*
CC(=O)NCCCC(=O)N1Cc2ccccc2OC2(CCN(C(=O)N(C)C)CC2)C1	-4%
CCn1ccc(C(=O)N2CCC(CC(=O)NC3CC3)C2)n1 (stereo not given)	-7%
Cc1ccc(NC(C)(C)C(=O)N2CCC3(CC2)CN(C)CCN3C)cc1	i
SMILES	Pf Dd2 inh
O=C1NC2(CCN(C(=O)c3ccc4c(c3)OCO4)C2)OCc2ccccc21 (stereo not given)	-1%
CN1CCC(NC(=O)c2ccc3c(c2)n(Cc2ccc(F)cc2)c(=O)c2ccnn23)CC1	2.5µM*
COc1ccc(CN2CC[C@H]3COC(=O)N3c3cc(C)ccc3C2)cc1	i
O=C(Cn1c(=O)n(CC2CCC(C(=O)NCCc3ccccc3)CC2)c(=O)c2ccccc21)Nc1ccccc1 (stereo not given)	-11%
Cc1ccc(-n2c(C3CCN(C(=O)Cc4c(F)cccc4Cl)CC3)n[nH]c2=O)cc1	-15%
O=C(NC1CC1)c1ccc2nnc(C3CC3)n2c1	5%[44.1 µM]
COc1ccccc1-n1c(=O)[nH]c2cccnc21	-16%[44.1 µM]
O=C(NCc1nnc2cc(-c3nc(C4CC4)no3)ccn12)c1ccncc1	i
COc1ccc(-c2nc3nc(C)cc(Nc4cccc(C(F)(F)F)c4)n3n2)cc1	6%
CN1C(=O)CC[C@]2(C(=O)NCc3cccc(F)c3)CCCC[C@@H]12	-12%
COc1cc(CN2CCC3(CC2)CN(c2ccncn2)CC3CO)ccc1F (stereo not given)	-13%
COCc1cc(C[C@@H]2C[C@H](NC(=O)COc3ccccc3)C2(C)C)no1	-13%[44.1 µM]
Cc1ccc(F)cc1S(=O)(=O)N1CCN(C2CCN(CCC(C)C)C2=O)CC1 (stereo not given)	-22%
COc1cccc(CCC(=O)N2CCN(c3cc(-c4ccccc4)[nH]n3)CC2)c1	-12%
O=C(Nc1ccc(-c2nnc3n2CCCC3)cc1)Nc1ccccc1Br	16%
O=C1C[C@H]2CC[C@@H](CN1CC(=O)N(Cc1c(F)cccc1Cl)C1CC1)N2	4%
Cc1ccc(C2NC(=O)N(CC(=O)Nc3ccc(C(C)C)cc3)C3=C2C(=O)OC3)cc1 (stereo not given)	-20%
O=C(NCc1ccccc1)c1ccc(CS(=O)(=O)c2c(Cl)cccc2Cl)o1	i
